These results are taken from PubChem BioAssay (NCI).

This is part of a sample that, as a whole, favours compounds with a hit. Of some 83,000 tested, about 20% had one in any assay.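 Activity criterion: percent growth below 10, measured after cells in 96-well plates were exposed to a single compound concentration for 48 hours.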 A number with no mark means an inactive call. Calls of active or inactive are those of the source.

Among the test systems are DU-145 prostate; K-562 leukemia; MALME-3M melanoma; MDA-MB-231 breast; RXF 393 renal; SF-268 CNS; SF-295 CNS; SF-539 CNS; UACC-257 melanoma; M14 melanoma; HCT-15 colon; HT29 colon; SNB-75 CNS; SNB-19 CNS; U251 CNS; PC-3 prostate; SK-MEL-5 melanoma; UACC-62 melanoma; LOX IMVI melanoma; SK-MEL-28 melanoma.
Holding throughout (experiment): NCI-60 one-dose screen, 48 h (100 = growth as untreated, 0 = no growth, -100 = all killed)
What all share (details): 10 µM unless noted

Take `CCOC(=O)C1=C(C(=O)c2ccc(Br)cc2)C(c2ccc(Br)cc2)NC(=S)N1` (stereo not given): the growth in the assay with DU-145 prostate is 113%; in the assay on K-562 leukemia, 106%; with MALME-3M melanoma it was 107%; with MDA-MB-231 breast, 109%; in the assay on RXF 393 renal, 109%; with SF-268 CNS, 98.6%. Also, the growth was 102% with SF-295 CNS; 99.5% in the assay on SF-539 CNS; 109% with UACC-257 melanoma; 97.2% with M14 melanoma; 99% in the assay with HCT-15 colon; 104% in the assay with HT29 colon. Also, the growth in the assay with SNB-75 CNS is 93.1%; in the assay on SNB-19 CNS it was 100%; in the assay on U251 CNS, 95.8%; in the assay on PC-3 prostate, 98.1%; with SK-MEL-5 melanoma, 103%; in the assay with UACC-62 melanoma it was 94.8%. Further, the figures for the growth in the assay with LOX IMVI melanoma and with SK-MEL-28 melanoma were 94% and 105%, respectively.

`CCOC(=O)C(=Cc1ccccc1[N+](=O)[O-])C(=O)OCC`: the growth with DU-145 prostate is -51.5% (active); in the assay with K-562 leukemia, 0.762% (active); in the assay with MALME-3M melanoma, 67.3%; in the assay on MDA-MB-231 breast, 9.18% (active); in the assay with RXF 393 renal it was 0.0546% (active); with SF-268 CNS it was 13.3%. Also, the growth was 95.5% in the assay with SF-295 CNS; -15.5% (active) with SF-539 CNS; 42% in the assay with UACC-257 melanoma; 25.2% in the assay with M14 melanoma; 5.68% (active) in the assay with HCT-15 colon; 11.4% with HT29 colon. Further, the growth was -7.8% (active) in the assay on SNB-75 CNS; 59.6% in the assay on SNB-19 CNS; 23.4% in the assay on U251 CNS; 47% in the assay on PC-3 prostate; 20.4% in the assay with SK-MEL-5 melanoma; 32.3% in the assay with UACC-62 melanoma. Also, the growth in the assay on LOX IMVI melanoma is -18.5% (active); with SK-MEL-28 melanoma, 33.7%.

Take `COc1cc(OC)cc(C(=O)Nc2cc(-c3cccnc3)nc(NCCCN3CCOCC3)n2)c1`: the growth is 104% in the assay on DU-145 prostate; 74.1% with K-562 leukemia; 110% in the assay with MALME-3M melanoma; 79.6% in the assay on MDA-MB-231 breast; 93.9% in the assay on RXF 393 renal; 94.1% with SF-268 CNS. Also, the growth in the assay on SF-295 CNS was 101%; with SF-539 CNS, 91.1%; in the assay with UACC-257 melanoma, 88.6%; in the assay on M14 melanoma it was 104%; in the assay with HCT-15 colon, 90.6%; in the assay on HT29 colon it was 85.2%. Further, the growth in the assay on SNB-75 CNS is 109%; in the assay on SNB-19 CNS, 98.7%; with U251 CNS, 90.6%; in the assay on PC-3 prostate, 85.4%; in the assay with SK-MEL-5 melanoma it was 68.3%; in the assay on UACC-62 melanoma it was 97.6%. In addition, the growth is 88.1% with LOX IMVI melanoma and 101% with SK-MEL-28 melanoma.

Regarding `CC(C)(C)OC(=O)N1C=C/C(=C\Cn2cc(-c3ccccc3)nn2)CC1`, the growth in the assay on DU-145 prostate was 88.2%; in the assay on K-562 leukemia it was 41.4%; in the assay with MALME-3M melanoma, 65.7%; with MDA-MB-231 breast it was 75.9%; in the assay on RXF 393 renal it was 91.8%; in the assay on SF-268 CNS, 81%. Moreover, the growth in the assay with SF-295 CNS is 61%; in the assay on SF-539 CNS it was 79.5%; in the assay on UACC-257 melanoma, 66%; in the assay on M14 melanoma, 56.5%; in the assay with HCT-15 colon, 86.9%; in the assay on HT29 colon, 99.1%. The growth was 78.8% in the assay with SNB-75 CNS; 73.1% in the assay with SNB-19 CNS; 91.8% with U251 CNS; 82.7% in the assay on PC-3 prostate; 36.7% in the assay with SK-MEL-5 melanoma; 65.6% in the assay on UACC-62 melanoma. The growth was 76.9% in the assay with LOX IMVI melanoma and 72.7% in the assay with SK-MEL-28 melanoma.

With `O=C(NCc1ccccc1)C(Cl)Cl`, the growth in the assay on DU-145 prostate is 110%; with K-562 leukemia, 108%; with MALME-3M melanoma, 101%; in the assay with MDA-MB-231 breast, 102%; in the assay with RXF 393 renal, 107%; in the assay with SF-268 CNS, 99.7%. Besides, the growth in the assay on SF-295 CNS was 95.7%; with SF-539 CNS, 97.4%; in the assay with UACC-257 melanoma, 102%; in the assay on M14 melanoma, 101%; in the assay with HCT-15 colon, 98.2%; with HT29 colon, 99.2%. Also, the growth in the assay on SNB-75 CNS is 102%; with SNB-19 CNS it was 96.7%; in the assay on U251 CNS it was 99.4%; in the assay with PC-3 prostate, 101%; in the assay with SK-MEL-5 melanoma it was 101%; in the assay with UACC-62 melanoma, 93.1%. Also, the results for the growth in the assay on LOX IMVI melanoma and with SK-MEL-28 melanoma were 101% and 96.1%, respectively.

As for `C[n+]1c2ccccc2nc2c(N)cc(N)cc21`, the growth was 93.5% with DU-145 prostate; 36.4% in the assay on K-562 leukemia; 3.51% (active) in the assay on MALME-3M melanoma; 87.3% in the assay on MDA-MB-231 breast; 112% in the assay on RXF 393 renal; 24.8% in the assay on SF-268 CNS. In addition, the growth in the assay with SF-295 CNS was 89.5%; in the assay with SF-539 CNS, 48.6%; in the assay with UACC-257 melanoma, 92.8%; in the assay on M14 melanoma, 96%; with HCT-15 colon it was 110%; with HT29 colon, 84.7%. Besides, the growth in the assay on SNB-75 CNS was 75.2%; in the assay with SNB-19 CNS, -5.7% (active); in the assay with U251 CNS it was 8.86% (active); in the assay on PC-3 prostate, 77.6%; in the assay with SK-MEL-5 melanoma, 56.9%; in the assay on UACC-62 melanoma, 93%. Besides, the results for the growth in the assay with LOX IMVI melanoma and in the assay with SK-MEL-28 melanoma were 77.3% and 109%, respectively.

On to `CCn1cc(-c2ccnc(NCCNS(=O)(=O)c3ccc(Br)cc3)c2)c(-c2cccc(OC)c2)n1`, for which the growth was 84.7% in the assay with DU-145 prostate; 42.1% with K-562 leukemia; 70.9% in the assay on MALME-3M melanoma; 80.8% with MDA-MB-231 breast; 99.8% in the assay with RXF 393 renal; 71.5% in the assay with SF-268 CNS. In addition, the growth in the assay with SF-295 CNS was 95.4%; with SF-539 CNS, 78.3%; with UACC-257 melanoma it was 89.8%; in the assay on M14 melanoma it was 83.3%; in the assay on HCT-15 colon, 69.2%; in the assay with HT29 colon, 56.5%. The growth is 81.7% with SNB-75 CNS; 83.2% in the assay on SNB-19 CNS; 58.8% with U251 CNS; 41.7% with PC-3 prostate; 64% with SK-MEL-5 melanoma; 71% in the assay on UACC-62 melanoma. In addition, the growth was 94.2% in the assay with LOX IMVI melanoma and 100% in the assay with SK-MEL-28 melanoma.
